Rows were chosen to be rich in hits. Some 9% of all compounds tested hit in one or more screens of this group.
PLK1 PBD inh: qHTS for Inhibitors of PLK1-PDB (polo-like kinase 1 - polo-box domain): Primary Screen; Serine/threonine-protein kinase PLK1 (Homo sapiens), P53350; Plk1 PBD binding of FITC phosphopeptide, fluorescence polarization; Potency, µM, without a hit: max response, negative = inhibition, actives largely listed as inhibitors; 2.8% of 360,000 active; AID 720504, 2013; also: series mostly up to about 57 µM; % is scaled to controls: 0 for no effect and ±100 for the full control effect; nearly all actives have a fitted effect of over 65% in size
BAZ2B inh: qHTS Assay for Inhibitors of BAZ2B. Potency, µM (highest dose often 114 µM), inactives show at the highest dose activity change, negative = inhibition, most hits filed as inhibitors. Bromodomain adjacent to zinc finger domain protein 2B (Homo sapiens), Q9UIF8. 4.4% of 360,000 active. AlphaScreen BAZ2B-H3K14Ac peptide displacement; also: % is scaled to controls: 0 for no effect and ±100 for the full control effect; nearly all actives have a fitted effect of over 60% in size
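Compounds, titrated to a top concentration of 110 uM, were incubated 30 min at room temperature with preformed BAZ2B/acetyl-K14 H3 peptide complex (50 nM each). Proximity signal was measured by AlphaScreen after 20 min with beads.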
G9a block: qHTS Assay for Inhibitors of Histone Lysine Methyltransferase G9a; Histone-lysine N-methyltransferase EHMT2 (Homo sapiens), Q96KQ7; G9a H3K9 monomethylation, AlphaScreen, 2 h; Potency, µM (titrated, usually from 102 µM), inactives show top-dose activity, negative = inhibition, usual class: inhibitors; 8.8% of 350,000 active; also: % is scaled to controls: 0 for no effect and ±100 for the full control effect; nearly all actives have a fitted effect of over 75% in size
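G9a (20 nM) was preincubated 15 min with compound, then reacted 2 h at room temperature with 500 nM biotin-H3K9 peptide and 20 µM SAM. Monomethyl-H3K9 detected by AlphaScreen using anti-H3K9me1 antibody.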
12-LOX inh: Primary qHTS assay for inhibitors of human arachidonate 12S-lipoxygenase (ALOX12): Round 2 | purified 12hLO, xylenol orange hydroperoxide absorbance | AID 1671190, 2021 | 1.1% of 580,000 active | Potency, µM (titrated, usually from 108 µM), inactives show at the highest dose activity change, negative = inhibition, most hits filed as inhibitors; also: % is scaled to controls: 0 for no effect and ±100 for the full control effect
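Hydroperoxide product was detected by ferrous iron/xylenol orange as the 573 to 405 nm absorbance ratio. Arachidonic acid at 40 uM (final) was turned over for 30 min at room temperature by 150 nM human 12hLO, pH 7.0 Hepes buffer, after 15 min compound preincubation.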
HP1b chromo inh: HTS for Inhibitors of HP1-beta Chromodomain Interactions with Methylated Histone Tails; Chromobox protein homolog 1 (Homo sapiens), P83916; AlphaScreen HP1-beta / biotin-H3K9me3 peptide binding; Potency, µM (top dose mostly 114 µM), inactives show top-dose activity change, negative = inhibition, most hits filed as inhibitors; 0.56% of 390,000 active; AID 540317, 2011; also: nearly all actives have a fitted effect of over 70% in size
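HP1-beta protein (50 nM final) preincubated 30 min at room temperature with biotinylated H3(1-18)K9me3 peptide (50 nM) in PBS pH 7.4, 0.01% Tween-20, then compound added for 30 min. AlphaScreen streptavidin donor/nickel chelate acceptor beads (10 ug/mL final), 30 min dark, luminescence read.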
JMJD2A Tudor: qHTS Assay for Inhibitors of JMJD2A-Tudor Domain. AlphaScreen JMJD2A-Tudor / H3K4me3 peptide binding. Lysine-specific demethylase 4A (Homo sapiens), O75164. Potency, µM (titrated, usually from 114 µM), without a hit: at the highest dose activity change, negative = inhibition, usual class: inhibitors. 4.4% of 390,000 active. AID 504339, 2011; also: % is scaled to controls: 0 for no effect and ±100 for the full control effect; nearly all actives have a fitted effect of over 50% in size
Starred values were filed as active, the others as inactive; ? = inconclusive; . = no result given; [ ] = remark or other dose. Calls follow the shape of the dose curve; as a rule, active = well fitted curve in the direction sought with a large enough effect; inconclusive = small, poorly fitted or top-dose-only effect, or another doubt; inactive = no such curve, though single readings can be large; an effect the other way counts as inactive or inconclusive. Potency is read from the fitted curve at half-maximal effect.

SMILES | PLK1 PBD inh | BAZ2B inh | G9a block | 12-LOX inh | HP1b chromo inh | JMJD2A Tudor
Cc1onc(-c2ccccc2Cl)c1C(=O)NCc1ccccc1F | -1% | 3% | . | -5% | 42% | 6%
CC[C@]12c3[nH]c4cc(-c5ccco5)ccc4c3CCN1C(=O)[C@@H](CC(=O)NCCCOC)C[C@@H]2C(=O)N1CCN(C(=O)c2ccco2)CC1 | 21µM* | . | . | ? | 13% | ?
CCOc1ccc(NC(=O)Cn2nnc(C(=O)NCCc3ccc(OC)c(OC)c3)c2N)cc1 | -5% | -9% | ? | 0% | 32% | -3%
COCC(C)NCc1ccccc1C (configuration not stated) | 0% | 40µM* | ? | ? | ? | 6.3µM*
Cc1cc(NCc2ccc(F)cc2Cl)n2nnnc2n1 | -7% | 5% | -6%[59 µM] | 0% | 16% | -1%
C=CCn1c(-c2cc3c(s2)CCC(CC)C3)n[nH]c1=S (configuration not stated) | -17% | -29% | 11µM* | ? | -15% | ?
Oc1ccc(C(=S)N2CCCC2)cc1 | 24µM* | -3% | . | ? | -19% | -6%
CCOC(=O)c1c(-c2cc(OC)c(OC)c(OC)c2)csc1N | -2% | . | . | -17% | . | .
COCC(=O)NC[C@H]1OC[C@@H](NC2CCCC2)[C@@H]1O | . | . | . | 3%[176 µM] | . | .
Cc1cccc(C)c1NC(=S)N/N=C/c1c(Cl)cccc1Cl | -16% | -12% | -15% | -9% | 9% | -20%
COC(=O)c1cccc(NC(=O)c2sc(COc3cccc(C)c3)nc2C)c1 | . | . | . | 64% | . | .
CCOC(=O)C1=C(CNc2ccc(C)c(Cl)c2)NC(=O)NC1c1ccc(Cl)cc1 (configuration not stated) | . | . | . | 8.9µM* | . | .
CCOC(=O)C1=C(C)NC(SC)=C(C#N)C1CC(C)C (configuration not stated) | 0% | 19% | -7%[12.7 µM] | 13% | 47% | 10%
C/C(=N\NC(=O)c1nnn(-c2nonc2N)c1CN1CCCCCC1)c1ccc(Br)cc1 | -9% | -2% | 50µM* | -3% | 44% | -7%
COCCSc1ccccc1C(=O)Nc1ccc2c(c1)OCCO2 | -9% | 2% | 3.5µM* | ? | 59% | 2%
O=C(/C=C/c1ccco1)NCCc1ccc(F)cc1 | -29% | 79µM* | 40µM* | ? | ? | -36%
Cc1cccc(CC(=O)Nc2cccnc2)c1 | -16% | -18% | 37% | -1% | 29% | -5%
Cn1c(=O)c2cc(S(=O)(=O)Nc3cccc(F)c3)ccc2n(C)c1=O | -3% | 6% | ? | 2% | 36% | -13%
CC(C)c1ccc2oc(-c3ccc(N)cc3O)nc2c1 | . | . | . | 35µM* | . | .
COc1ccc(/C=C2\C(=O)ON=C2c2cccc([N+](=O)[O-])c2)cc1 | . | ? | 18µM* | 32µM* | . | .
CCc1ccc2c(c1)Sc1ccccc1CC2N1CCN(C)CC1 (configuration not stated) | 7% | . | . | ? | -9% | -35%
COc1cc(-c2nn3c(-c4cc(-c5ccccc5)n[nH]4)nnc3s2)cc(OC)c1OC | . | . | . | . | 1%[57 µM] | -23%[57.1 µM]
Cc1ccc(C)c(CN2C(=O)C3CCCN3c3ccc(C#N)cc32)c1 (configuration not stated) | -4% | 1% | ? | -2% | 45% | 5%

Bioassay records (PubChem)
